Inconclusive results are not listed. Calls of active or inactive are those of the source. Calls follow the shape of the dose curve; as a rule, active = well fitted curve in the direction sought with a large enough effect in the repeat runs; inconclusive = weak or mixed curves; inactive = no such curve, though single readings can be large; an effect the other way counts as inactive or inconclusive.
Columns and labels:
[1] = qHTS RealTime-Glo MT Cell Viability Assay in HEK293 cells - 16 hour (AID 1224872); also: top concentration of the series differs between compounds; nearly all actives have a fitted effect of over 50% in size
Outline: (§1)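 Tox21 10K qHTS, HEK293, 600 cells/well, RealTime-Glo reagent co-dispensed with cells; 5 h preincubation, compound by pintool, 37 C, luminescence at 0–40 h.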

[2] = qHTS RealTime-Glo MT Cell Viability Assay in HepG2 cells - 8 hour (AID 1224873); also: nearly all actives have a fitted effect of over 55% in size
Outline: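 HepG2 cells (600/well) mixed with RealTime-Glo MT reagent, settled 5 h at 37 C/5% CO2 before compound addition. Nonlytic NanoLuc luminescence from viable-cell prosubstrate reduction read repeatedly during 40 h treatment at 37 C.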

[3] = qHTS RealTime-Glo MT Cell Viability Assay in HEK293 cells - 40 hour (AID 1224874); conditions: RealTime-Glo luminescence; max response: active compounds read low; also: nearly all actives have a fitted effect of over 50% in size
Outline: (§2)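 Measured as luminescence from the same continuously cultured HEK293 wells at successive time points (0, 8, 16, 24, 32, 40 h) after compound addition. Reagent present from seeding; dosing at 5 h; incubation 37 C.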

[4] = A CellTox Green Cytotoxicity Assay to monitor cytotoxicity in HEK293 cells - 24 hour (AID 1224875); also: series mostly up to about 77 µM; nearly all actives have a fitted effect of over 45% in size
Outline: (§3)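 Homogeneous no-lysis format: HEK293 cell suspension mixed with CellTox Green reagent, seeded, incubated 5 h at 37 C/5% CO2, then dosed by pintool with compound in DMSO.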

[5] = A CellTox Green Cytotoxicity Assay to monitor cytotoxicity in HepG2 cells - 16 hour (AID 1224876); also: nearly all actives have a fitted effect of over 45% in size
Outline: (§4)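 Fluorescent DNA-binding dye, 600 HepG2 cells/well, 5 h preincubation then compound in DMSO; same plates read at 0–40 h, 37 C.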

[6] = qHTS RealTime-Glo MT Cell Viability Assay in HepG2 cells - 32 hour (AID 1224877); also: nearly all actives have a fitted effect of over 55% in size
Outline: (§5)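 Cells + NanoLuc/prosubstrate dispensed (600 cells/well) → 5 h at 37 C/5% CO2 → compounds in DMSO transferred → 40 h incubation at 37 C, luminescence read at 0, 8, 16, 24, 32, 40 h.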

[7] = A CellTox Green Cytotoxicity Assay to monitor cytotoxicity in HepG2 cells - 24 hour (AID 1224878); also: nearly all actives have a fitted effect of over 45% in size
Outline: as §4

[8] = A CellTox Green Cytotoxicity Assay to monitor cytotoxicity in HepG2 cells - 40 hour (AID 1224879); also: nearly all actives have a fitted effect of over 40% in size; also: potency is read from the fitted curve at half-maximal effect
Outline: as §4

[9] = qHTS RealTime-Glo MT Cell Viability Assay in HEK293 cells - 0 hour (AID 1224880); also: top concentration of the series differs between compounds; nearly all actives have a fitted effect of over 45% in size
Outline: as §2

[10] = A CellTox Green Cytotoxicity Assay to monitor cytotoxicity in HEK293 cells - 32 hour (AID 1224881); also: nearly all actives have a fitted effect of over 40% in size
Outline: as §3

[11] = A CellTox Green Cytotoxicity Assay to monitor cytotoxicity in HepG2 cells - 0 hour (AID 1224882); also: nearly all actives have a fitted effect of over 35% in size
Outline: as §4

[12] = A CellTox Green Cytotoxicity Assay to monitor cytotoxicity in HepG2 cells - 32 hour (AID 1224883); also: nearly all actives have a fitted effect of over 50% in size
Outline: as §4

[13] = A CellTox Green Cytotoxicity Assay to monitor cytotoxicity in HEK293 cells - 8 hour (AID 1224884); also: nearly all actives have a fitted effect of over 35% in size
Outline: as §3

[14] = qHTS RealTime-Glo MT Cell Viability Assay in HEK293 cells - 24 hour (AID 1224886); also: top concentration of the series differs between compounds; nearly all actives have a fitted effect of over 50% in size
Outline: as §1

[15] = qHTS RealTime-Glo MT Cell Viability Assay in HEK293 cells - 8 hour (AID 1224887)
Outline: as §2

[16] = A CellTox Green Cytotoxicity Assay to monitor cytotoxicity in HEK293 cells - 16 hour (AID 1224888); also: nearly all actives have a fitted effect of over 35% in size
Outline: as §3

[17] = qHTS RealTime-Glo MT Cell Viability Assay in HepG2 cells - 0 hour (AID 1224889); also: nearly all actives have a fitted effect of over 50% in size
Outline: as §5

[18] = A CellTox Green Cytotoxicity Assay to monitor cytotoxicity in HepG2 cells - 8 hour (AID 1224890); also: nearly all actives have a fitted effect of over 45% in size
Outline: as §4

[19] = qHTS assay to identify small molecule antagonists of the estrogen receptor alpha (ER-alpha) signaling pathway using the BG1 cell line in the presence of 0.1 nM 17-beta-estradiol - cell viability counter screen (AID 1259241); also: nearly all actives have a fitted effect of over 40% in size
Outline: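 Estradiol-stimulated (0.1 nM) VM7Luc4E2 cells exposed to compounds 22 hr; viability measured by fluorescence of cleaved CellTiter-Fluor substrate after 30 min.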

[20] = qHTS RealTime-Glo MT Cell Viability Assay in HepG2 cells - 16 hour (AID 1224885); also: nearly all actives have a fitted effect of over 50% in size
Outline: as §5
% is scaled to controls: 0 for no effect and ±100 for the full control effect.

COc1ccc2c(C(=O)c3ccc(Cl)cc3)c(C)n(CC(=O)O)c2c1
inactive: Potency [1] | outcome [2] | max response [3] 3.79% | Potency [4] | Potency [5] | Potency [6] | Potency [7] | Potency [8] | outcome [9] | Potency [10] | outcome [11] | Potency [12] | Potency [13] | Potency [14] | Potency [15] | Potency [16] | outcome [17] | Potency [18] | outcome [19]

OCC(Cl)CCl (stereo not drawn)
inactive: Potency [1] | outcome [2] | max response [3] -0.453% | Potency [4] | Potency [5] | Potency [6] | Potency [7] | Potency [8] | outcome [9] | Potency [10] | outcome [11] | Potency [12] | Potency [13] | Potency [20] | Potency [16] | Potency [18] | outcome [19]

C#CCOC(=O)/C=C(C)/C=C/CC(C)CCCC(C)C (stereo not drawn)
inactive: Potency [1] | outcome [2] | max response [3] 17.6% | Potency [4] | Potency [5] | Potency [6] | Potency [7] | Potency [8] | outcome [9] | Potency [10] | outcome [11] | Potency [12] | Potency [13] | Potency [20] | Potency [15] | Potency [16] | outcome [17] | Potency [18] | outcome [19]

N[C@@H]1C[C@H]1c1ccccc1
inactive: Potency [1] | outcome [2] | max response [3] 1.46% | Potency [4] | Potency [5] | Potency [6] | Potency [7] | Potency [8] | outcome [9] | Potency [10] | outcome [11] | Potency [12] | Potency [13] | Potency [14] | Potency [15] | Potency [16] | Potency [18] | outcome [19]

C#CC(C)(C)O
inactive: Potency [1] | outcome [2] | max response [3] 6.71% | Potency [4] | Potency [5] | Potency [6] | Potency [7] | Potency [8] | outcome [9] | Potency [10] | outcome [11] | Potency [12] | Potency [13] | Potency [20] | Potency [15] | Potency [16] | outcome [17] | Potency [18] | outcome [19]

S=C=S
inactive: Potency [1] | outcome [2] | max response [3] 6.94% | Potency [4] | Potency [5] | Potency [6] | Potency [7] | Potency [8] | outcome [9] | Potency [10] | outcome [11] | Potency [12] | Potency [13] | Potency [20] | Potency [16] | outcome [17] | Potency [18] | outcome [19]

ClC(Cl)(Cl)Cl
inactive: Potency [1] | outcome [2] | max response [3] 2.56% | Potency [4] | Potency [5] | Potency [6] | Potency [7] | Potency [8] | outcome [9] | Potency [10] | outcome [11] | Potency [12] | Potency [13] | Potency [14] | Potency [15] | Potency [16] | Potency [18] | outcome [19]

COC(=O)c1ccccc1CS(=O)(=O)NC(=O)Nc1nc(OC)cc(OC)n1
inactive: Potency [1] | outcome [2] | max response [3] 1.53% | Potency [4] | Potency [5] | Potency [6] | Potency [7] | Potency [8] | outcome [9] | Potency [10] | outcome [11] | Potency [12] | Potency [13] | Potency [20] | Potency [16] | outcome [17] | Potency [18] | outcome [19]

CCN[C@@H](C)Cc1ccccc1
active: Potency [8] 154 nM
inactive: Potency [1] | outcome [2] | max response [3] -5.07% | Potency [4] | Potency [5] | Potency [6] | Potency [7] | outcome [9] | Potency [10] | outcome [11] | Potency [12] | Potency [13] | Potency [20] | Potency [15] | Potency [16] | outcome [17] | Potency [18] | outcome [19]

CN=CNc1ccc(C)cc1C
inactive: Potency [1] | outcome [2] | max response [3] 5.53% | Potency [4] | Potency [5] | Potency [6] | Potency [7] | Potency [8] | outcome [9] | Potency [10] | outcome [11] | Potency [12] | Potency [20] | Potency [14] | Potency [16] | outcome [17] | Potency [18]

COC(=O)c1ccc(CBr)cc1
inactive: Potency [1] | outcome [2] | max response [3] 3.15% | Potency [4] | Potency [5] | Potency [6] | Potency [7] | Potency [8] | outcome [9] | Potency [10] | outcome [11] | Potency [12] | Potency [13] | Potency [20] | Potency [15] | Potency [16] | outcome [17] | Potency [18] | outcome [19]

CC(C)(C1CCC(O)CC1)C1CCC(O)CC1 (stereo not drawn)
inactive: Potency [1] | outcome [2] | max response [3] -18.7% | Potency [4] | Potency [5] | Potency [6] | Potency [7] | Potency [8] | outcome [9] | Potency [10] | outcome [11] | Potency [12] | Potency [13] | Potency [20] | Potency [14] | Potency [16] | outcome [17] | Potency [18] | outcome [19]

CS(=O)(=O)Cl
inactive: Potency [1] | outcome [2] | max response [3] -0.619% | Potency [4] | Potency [5] | Potency [6] | Potency [7] | Potency [8] | outcome [9] | Potency [10] | outcome [11] | Potency [12] | Potency [13] | Potency [20] | Potency [15] | Potency [16] | Potency [18]

Cc1ccc2cc(C)ccc2c1
inactive: Potency [1] | outcome [2] | max response [3] 8.7% | Potency [4] | Potency [5] | Potency [6] | Potency [7] | Potency [8] | outcome [9] | Potency [10] | Potency [12] | Potency [13] | Potency [20] | Potency [15] | Potency [16] | Potency [18] | outcome [19]

O=C(O)CBr
inactive: Potency [1] | outcome [2] | max response [3] -0.861% | Potency [4] | Potency [5] | Potency [6] | Potency [7] | Potency [8] | outcome [9] | Potency [10] | Potency [12] | Potency [13] | Potency [20] | Potency [14] | Potency [15] | Potency [16] | outcome [17] | Potency [18] | outcome [19]

From PubChem BioAssay (Tox21)
